From PubChem BioAssay
PAX8 inh HTS = inhibitors of PAX8 transcriptional activity in RMG-I cells; AID 652154; hit rate 1.2% among 360,000; RMG-I TPO-luciferase reporter, SteadyGlo, 24 h; inhibition, % at 12.6 µM;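 active = mean replicate inhibition at least 60% with every replicate also reaching 60%; inconclusive = only one of the two criteria is met; inactive = mean below 60% and not all replicates reaching 60%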;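 also: luciferase light reporting Pax8 driven TPO promoter activity; plate controls were median of neutral control wells for no effect and mitoxantrone controls for full effect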
EWS-Fli inh = EWS/Fli transcriptional activity inhibition; inhibition, % at 12.6 µM; AID 651661; hit rate 0.67% among 350,000; A673 NR0B1-luciferase reporter, viability-normalised;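 active = mean inhibition of at least 50% after viability correction, with every replicate also passing that limit; inconclusive = mean reaches 50% but only one of two replicates passes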;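 also: firefly luciferase signal divided by Alamar Blue viability fluorescence both relative to DMSO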
CF NFkB inh = inhibitors of cystic fibrosis induced NF-kB; KKLEB NF-kB-GFP reporter, PAF-induced, GFP fluorescence overnight; inhibition, % at 5 µM; hit rate 0.86% among 360,000; AID 588850;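 active = at least 50% inhibition at 5 µM, scaled per plate between neutral and stimulator controls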;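 also: PAF is a Pseudomonas aeruginosa culture filtrate used as stimulus; plate controls were PAF-stimulated DMSO wells for no effect and unstimulated DMSO wells for full effect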
LGR2 antag = inhibitors of bursicon-induced Drosophila LGR2 receptor cAMP signaling; inhibition, % at 9.99 µM; HEK293 LGR2, CRE-luciferase, bursicon-stimulated, 4 h; hit rate 0.35% among 380,000;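 active = drop in luminescence signal, shown as inhibition above about 50% in the replicate tests, limit read from the data, passing the limit was not always enough; inconclusive = probably only some replicates passing the limit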;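 also: agonist challenge used bursicon conditioned medium at about half maximal strength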
Shn3 3UTR inh = Schnurri-3 reporter inhibition in Clone20 osteoblasts; Clone20 osteoblast Shn3 3'UTR firefly luciferase, 24 h; hit rate 0.52% among 360,000; inhibition, % at 12.5 µM; AID 588674;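 active = mean inhibition of at least 75% with every replicate also reaching 75%; inconclusive = mean inhibition at least 75% but some replicate below; inactive = mean inhibition below 75%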;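 also: 0% = median of neutral control wells and 100% = pilot-screen positive control compound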
KKLEB cytotox = reduces viability of KKLEB cystic fibrosis airway cells; AID 602141; KKLEB CF airway cells viability, ATPlite luminescence, overnight; hits give low values; cells stimulated with P. aeruginosa culture filtrate; activity change (cytotoxicity), % at 5 µM; hit rate 0.36% among 360,000;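 active = corrected activity change at or below -50% at 5 µM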
Numbers without * were called inactive; ? = inconclusive; / = no result given. Most compounds without a hit are left out; they make up all but 2% or so of the library.

SMILES | PAX8 inh HTS | EWS-Fli inh | CF NFkB inh | LGR2 antag | Shn3 3UTR inh | KKLEB cytotox
O=C(C[n+]1cccc(CNC(=O)c2ccc(OC(F)F)cc2)c1)Nc1ccccc1Cl | 10 | / | 4 | 9 | 1 | 2
Cc1c([N+](=O)[O-])cc(N2C(=O)C=CC2=O)cc1[N+](=O)[O-] | / | / | 3 | 2 | 21 | -1
Cc1ccc(-c2ccc([C@@H]3[C@H](CO)N4CCCCN(C(=O)Nc5cccc(F)c5)C[C@@H]34)cc2)cc1 | 81* | 32 | / | / | / | /
CCCCN(C=O)c1c(CC)nc2ccc(C(=O)N(CC)CCN(C)C)cn12 | -4 | 0 | 28 | -1 | -22 | -6
C[C@@H]1CN([C@@H](C)CO)C(=O)c2cc(NC(=O)Nc3ccc(C(F)(F)F)cc3)ccc2O[C@@H](C)CCCCO[C@@H]1CN(C)Cc1ccc2c(c1)OCO2 | 101* | 0 | / | 12 | / | /
O=c1cc(-c2c(F)c(F)c(F)c(F)c2F)oc2ccccc12 | / | 49 | -7 | 67* | 69 | -6
CC(C)NC(=O)Nc1cccc2c1O[C@@H](CN(C)C(=O)Nc1cccc3ccccc13)[C@@H](C)CN([C@H](C)CO)C2=O | 14 | 5 | / | -20 | / | /
COc1ccc(-c2n(CC(=O)OC3CC(C)CCC3C(C)C)c3ccccc3[n+]2C)cc1 (centres undefined) | 2 | 3 | 60* | 14 | 92* | -54*
O=c1cc(-c2ccccc2)cc(-c2ccccc2)n1O | 31 | 2 | -12 | 12 | 92* | -28
CC1(C(=O)NCc2cccs2)Cc2c(-c3cccc(C(F)(F)F)c3)ccnc2O1 (centres undefined) | 37 | 55* | 24 | 1 | 39 | -10
CC(=O)OCC(=O)[C@@]1(O)CCC2C3CCC4=CC(=O)CCC4(C)C3C(=O)CC21C (some centres undefined) | -5 | 10 | 7 | 9 | -15 | 2
CCc1cc(-c2[nH]ncc2-c2ccc3c(c2)OCO3)c(O)cc1O | / | / | 85* | 40 | 35 | -6
O=C(Cn1ccccc1=S)c1ccc(Cl)c(Cl)c1 | -7 | 7 | -2 | 5 | -2 | -4
COc1ccc(S(=O)(=O)Nc2ccc3c(c2)C(=O)N([C@@H](C)CO)C[C@H](C)[C@@H](CN(C)C(=O)Nc2ccc(C(F)(F)F)cc2)OCCCC[C@@H](C)O3)cc1 | 84* | 5 | / | -8 | / | /
Cc1cc(C(=O)Nc2ccc3c(c2)C(=O)N(C)[C@H]2CC[C@H](CC(=O)NCc4ccc(-c5ccccc5)cc4)O[C@H]2CO3)no1 | 47 | 20 | / | 16 | / | /
O=C(NC1CCCCCC1)c1c2c(nc3ccccc13)CCN(Cc1ccccc1)C2 | 3 | / | 10 | 12 | -3 | -14
CCC(CO)Oc1cc(NCc2ccc(F)cc2)c2ncn(C(C)C)c2c1 (centres undefined) | 6 | -112 | -9 | 8 | 12 | 1
C[C@@H]1CN([C@@H](C)CO)C(=O)c2cc(NC(=O)CCCN(C)C)ccc2O[C@@H](C)CCCCO[C@@H]1CN(C)C(=O)Nc1ccccc1 | 7 | -18 | / | 8 | / | /
COc1ccc(C(CCNC(C)c2ccccc2)c2ccc(F)cc2)cc1 (centres undefined) | 81* | / | -6 | 2 | 75 | 0
CC=Cc1ccc2n(c1=O)C[C@H]1[C@H](CO)[C@@H](C(=O)NCc3ccncn3)N(C(=O)C3CCCC3)[C@@H]21 (mixture of isomers) | -17 | 1 | / | 4 | / | /
O=C(NC1CCC1)[C@@H]1[C@@H](CO)[C@@H]2Cn3c(ccc(-c4ccccc4F)c3=O)[C@H]1N2C(=O)CC1CC1 | / | 7 | / | 4 | / | /
CCCN(C)C[C@@H]1Oc2cc(C#CCC3CCCC3)ccc2S(=O)(=O)N([C@H](C)CO)C[C@H]1C | 71* | 43 | / | 14 | / | /
C[C@@H]1CN([C@@H](C)CO)C(=O)Cc2cc(NC(=O)Nc3ccc(C(F)(F)F)cc3)ccc2O[C@@H]1CN(C)C(=O)Nc1cccc2ccccc12 | 43 | 68* | / | 5 | / | /
C[C@@H]1CCCCO[C@@H](CN(C)Cc2ccc(Cl)c(Cl)c2)[C@@H](C)CN([C@@H](C)CO)C(=O)c2cc(NS(=O)(=O)c3cccs3)ccc2O1 | 8 | 11 | / | 10 | / | /
C[C@H](CO)N1C[C@H](C)[C@@H](CN(C)Cc2ccncc2)Oc2ccc(NC(=O)Nc3cccc4ccccc34)cc2CC1=O | 67* | / | / | 2 | / | /
SMILES | PAX8 inh HTS | EWS-Fli inh | CF NFkB inh | LGR2 antag | Shn3 3UTR inh | KKLEB cytotox
COc1cc(/C=N/NS(=O)(=O)c2ccc(C)cc2)ccc1OCc1ccc(C(=O)O)cc1 | 100* | / | 11 | 43 | 25 | -16
NS(=O)(=O)c1ccc(Nc2nc(-c3cccc([N+](=O)[O-])c3)cs2)cc1 | 17 | -2 | -198 | 73* | 0 | 25
COC(=O)c1cnc(Oc2ccc(NC(=O)NC(=O)c3c(OC)cccc3OC)cc2)cc1C(F)(F)F | 73* | 52* | 35 | 4 | 37 | -8
C[C@H]1CN([C@@H](C)CO)C(=O)c2c(c3ccccc3n2C)-c2ccccc2CO[C@@H]1CN(C)C(=O)[C@@H](Cc1ccccc1)N(C)C | -2 | -42 | / | 5 | / | /
COC(=O)c1ccc(-n2ccnc2)cc1 | -11 | -48 | -8 | 5 | -16 | -8
CCc1ccn2cc(-c3ccc4c(c3)OCO4)nc2c1 | 80* | 83* | -16 | 97* | 81 | -76*
CO[C@@H](CN(C)Cc1ccc2c(c1)OCO2)[C@@H](C)CN(C(=O)Nc1ccc(F)cc1)[C@@H](C)CO | / | -1 | / | -14 | / | /
COc1ccc(NC(=O)Nc2ccc3c(c2)C(=O)N([C@H](C)CO)C[C@H](C)[C@H](CN(C)Cc2ccc(Cl)c(Cl)c2)OCCCC[C@H](C)O3)cc1 | 31 | 1 | / | 31 | / | /
O=C(Nc1ccc(F)cc1)N1CCCCN2[C@H](CO)[C@@H](c3ccc(C4=CCCCC4)cc3)[C@H]2C1 | 74* | ? | / | 1 | / | /
O=C(/C=C/c1ccc([N+](=O)[O-])cc1)NCc1ccccn1 | 13 | / | 0 | 3 | -20 | -6
O=C(O)c1ccccc1NS(=O)(=O)c1cccc(C(F)(F)F)c1 | / | / | 1 | / | -2 | 8
COCC(=O)N1C[C@H]2[C@@H](c3ccccc31)[C@@H](CO)N2C(=O)Nc1ccccc1F | -6 | 0 | / | 8 | / | /
C[C@H]1C=C(C(=O)N2CCN(Cc3ccccc3)CC2)O[C@@H](OCc2ccc(CO)cc2)C1 | 5 | -4 | / | / | / | /
C[C@@H]1CCCCO[C@@H](CN(C)Cc2ccncc2)[C@@H](C)CN([C@H](C)CO)C(=O)c2cc(NC(=O)Cc3ccccc3)ccc2O1 | -20 | 1 | / | 5 | / | /
O=C(NCc1ccco1)C1CC(c2cc(C(F)(F)F)cc(C(F)(F)F)c2)=NO1 (centres undefined) | 5 | 75* | 26 | -12 | 8 | -4
CC12C=CC(=O)C=C1CCC1C2C(O)CC2(C)C1CCC2(O)C(=O)CO (centres undefined) | -15 | -5 | 64* | 7 | 0 | 54
COc1ccc(C(=O)c2c(C(F)(F)F)oc3c2C(=O)c2ccccc2C3=O)cc1OC | / | / | 88* | / | 89* | -65*
CCCNC(=O)Nc1ccc2c(c1)OC[C@@H](C)N(Cc1ccc(-c3ccccn3)cc1)C[C@@H](C)[C@H](OC)CN(C)C2=O | 95* | -3 | / | 10 | / | /
CCc1ccc(-n2cc(-c3ccc(F)cc3)[n+]3c2SCCC3)cc1 | 59 | 27 | -12 | 12 | 72 | 6
C[C@@H]1CCCCO[C@H](CN(C)Cc2ccc(C(=O)O)cc2)[C@H](C)CN([C@@H](C)CO)C(=O)c2cc(NC(=O)c3ccccc3)ccc2O1 | 4 | -7 | / | 8 | / | /
